Test [1] can be described thus: qHTS assay to identify small molecule antagonists of the glucocorticoid receptor (GR) signaling pathway - cell viability counter screen (AID 720693). Also: nearly all actives have a fitted effect of over 55% in size. Background: Quantitative high-throughput screening tests each substance at several concentrations.
Test [2] can be described thus: qHTS assay for identifying genotoxic compounds that show differential cytotoxicity against isogenic chicken DT40 cell lines with known DNA damage response pathways - wild type cell line (AID 743012). Also: nearly all actives have a fitted effect of over 60% in size. Also: potency is read from the fitted curve at half-maximal effect. A digest of the protocol:
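Luminescent ATP viability signal (CellTiter-Glo, 30 min RT) recorded after wild type DT40 cells were incubated with compounds for 40 h at 37 C/5% CO2.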

Test [3] can be described thus: qHTS assay for identifying genotoxic compounds that show differential cytotoxicity against isogenic chicken DT40 cell lines with known DNA damage response pathways - Rev3 mutant cell line (AID 743014). Also: nearly all actives have a fitted effect of over 55% in size. Also: potency is read from the fitted curve at half-maximal effect.
A short description of test [4]: qHTS assay to identify small molecule antagonists of the androgen receptor (AR) signaling pathway - cell viability counter screen (AID 743033; also: nearly all actives have a fitted effect of over 45% in size).
Test [5] is described as follows: qHTS assay to identify small molecule antagonists of the androgen receptor (AR) signaling pathway using the MDA cell line - cell viability counter screen (AID 743041; also: nearly all actives have a fitted effect of over 45% in size). In a few lines:
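In this qHTS counter assay, fluorescence intensity after CellTiter-Fluor addition indicated viability of MDA-kb2 AR-luc cells given compounds and R1881 for 16 h at 37C.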

Test [6] can be described thus: qHTS assay for identifying genotoxic compounds that show differential cytotoxicity against isogenic chicken DT40 cell lines with known DNA damage response pathways - Rad54/Ku70 mutant cell line (AID 743015). Also: nearly all actives have a fitted effect of over 60% in size. Also: potency is read from the fitted curve at half-maximal effect.
Test [7] addresses Androgen receptor (Homo sapiens) (UniProt P10275). The test can be described thus: qHTS assay to identify small molecule agonists of the androgen receptor (AR) signaling pathway using the MDA cell line (AID 743040; also: nearly all actives have a fitted effect of over 20% in size). A digest of the protocol: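 Cell-based luciferase reporter: MDA-kb2, MMTV promoter (AR + GR response elements). 16 h compound exposure at 37C; ONE-Glo, 30 min RT, luminescence.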

The target is the same in test [8]. In words: qHTS assay to identify small molecule antagonists of the androgen receptor (AR) signaling pathway using the MDA cell line (AID 743042; also: nearly all actives have a fitted effect of over 55% in size). In a few lines:
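MDA-kb2 cells (human breast carcinoma, stably carrying an MMTV-luciferase reporter responsive to AR and GR) were plated at 3,000 cells/well and preincubated 5 hr at 37C, then given compound plus R1881 agonist for 16 h. ONE-Glo luminescence was read.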

For test [9] the target is unchanged. In words: qHTS assay to identify small molecule antagonists of the androgen receptor (AR) signaling pathway (AID 743035; active = well fitted inhibition curve with a large enough effect in the signal ratio in the repeat runs, not every such curve was filed as active; the % refers to the signal ratio). A digest of the protocol:
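Quantitative HTS of the Tox21 10K library used HEK293 AR-UAS-bla cells stimulated with R1881 alongside compound for 16 h at 37C, followed by beta-lactamase FRET detection (LiveBLAzer B/G, 2 h, RT).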

The target is the same in test [10]. The test can be described thus: qHTS assay to identify small molecule agonists of the androgen receptor (AR) signaling pathway (AID 743036; active = well fitted activation curve with a large enough effect in the signal ratio in the repeat runs, with a control signal flat, not every such curve was filed as active; the % refers to the signal ratio). In a few lines: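 Activation was read as beta-lactamase FRET signal from LiveBLAzer B/G substrate, added for 2 h at room temperature. Before that, GeneBLAzer AR-UAS-bla GripTite (HEK293) cells had 16 h compound exposure at 37C.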

Records with an inconclusive call do not appear. Calls of active or inactive are those of the source. Unless noted, calls follow the shape of the dose curve; as a rule, active = well fitted curve in the direction sought with a large enough effect in the repeat runs; inconclusive = weak or mixed curves; inactive = no such curve, though single readings can be large; an effect the other way counts as inactive or inconclusive.

Chain of Androgen receptor (Homo sapiens) (P10275 whole entry, looked up): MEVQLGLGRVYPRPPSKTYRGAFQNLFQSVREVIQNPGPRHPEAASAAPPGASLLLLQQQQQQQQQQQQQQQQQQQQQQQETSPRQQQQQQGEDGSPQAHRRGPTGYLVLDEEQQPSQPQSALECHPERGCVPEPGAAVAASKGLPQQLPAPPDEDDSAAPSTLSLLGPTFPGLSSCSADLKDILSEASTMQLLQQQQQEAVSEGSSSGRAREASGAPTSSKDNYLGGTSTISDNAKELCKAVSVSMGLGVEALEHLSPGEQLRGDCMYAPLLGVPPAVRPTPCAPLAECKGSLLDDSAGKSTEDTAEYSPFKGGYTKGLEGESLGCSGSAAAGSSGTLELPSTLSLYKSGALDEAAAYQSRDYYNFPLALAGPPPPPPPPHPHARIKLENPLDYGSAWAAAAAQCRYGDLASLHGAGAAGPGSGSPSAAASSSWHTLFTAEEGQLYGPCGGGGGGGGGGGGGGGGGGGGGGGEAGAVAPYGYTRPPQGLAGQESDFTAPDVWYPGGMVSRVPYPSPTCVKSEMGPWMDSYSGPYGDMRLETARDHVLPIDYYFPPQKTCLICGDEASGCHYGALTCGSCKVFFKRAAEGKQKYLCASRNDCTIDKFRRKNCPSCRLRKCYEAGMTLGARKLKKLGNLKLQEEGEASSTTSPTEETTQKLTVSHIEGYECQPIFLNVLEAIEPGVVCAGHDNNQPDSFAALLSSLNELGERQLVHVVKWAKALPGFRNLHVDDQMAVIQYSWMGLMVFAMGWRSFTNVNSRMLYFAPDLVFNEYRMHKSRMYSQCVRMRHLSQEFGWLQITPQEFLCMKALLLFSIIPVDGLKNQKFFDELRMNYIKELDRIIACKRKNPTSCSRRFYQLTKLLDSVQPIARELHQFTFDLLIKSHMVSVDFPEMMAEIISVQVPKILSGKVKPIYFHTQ

Regarding `O=C(/C=C/c1ccc(O)c(O)c1)O[C@@H]1C[C@](O)(C(=O)O)C[C@@H](O)[C@H]1O`, the Potency entry in [1], in [2], in test [3], in [4] and in test [5] was “inactive” each time.

Regarding `CCCC(C)C`, the Potency entry in test [1], in test [2], in test [3], in test [4] and in [5] was “inactive” throughout.

For `O=C(Nc1ccccc1)OCC(CN1CCCCC1)OC(=O)Nc1ccccc1` (centres undefined), the Potency result in test [1], in test [2], in test [3], in test [4] and in test [5] was “inactive” throughout.

For `CN1CCC[C@@H]1c1cccnc1`, the Potency entry in [1], in test [2], in [3], in test [4] and in test [5] was “inactive” throughout.

Regarding `CC(C)c1cccc(C(C)C)c1NC(=O)NS(=O)(=O)c1cc(C(C)(C)O)co1`, the Potency result in test [1], in [2], in [3], in [4] and in test [5] was “inactive” in each case.

Consider `COCCO`, for which the Potency result in test [1], in test [2], in [3], in test [4] and in test [5] was “inactive” each time.

For `Cc1ccc(C(N)=O)cc1N`, the Potency result in [1], in test [2], in [3], in [4] and in [5] was “inactive” throughout.

Turning to `CN1CCN(C2=Nc3cc(Cl)ccc3Nc3ccccc32)CC1`, the Potency entry in test [1], in test [4] and in test [5] was “inactive” in each case. Further, the Potency in test [2] was 21.1 µM (active); in test [3], 26.6 µM (active).

On to `CCCCOc1cc(C(=O)OCCN(CC)CC)ccc1N`, for which the Potency result in test [1], in test [4] and in test [5] was “inactive” throughout. Further, the Potency is 10.1 µM (active) in [2] and 2.54 µM (active) in test [3].

Turning to `c1ccc(CNCc2ccccc2)cc1`, the Potency result in [1], in test [4] and in [5] was “inactive” throughout. Besides, the Potency is 54.5 µM (active) in test [2] and 30.6 µM (active) in [3].

Take `C=C(C)C(=O)OCCN(C)C`: the Potency entry in test [1], in test [2], in test [3], in [4] and in test [5] was “inactive” in each case.

Regarding `CC(C)(C)c1ccc(OCC2CO2)cc1` (centres undefined), the Potency entry in [1], in [2], in test [3], in test [4] and in test [5] was “inactive” in each case.

In the case of `N=C(N=C(N)N)N1CCOCC1`, the Potency entry in test [1], in test [2], in test [6], in test [4] and in test [5] was “inactive” throughout.

Regarding `CCCCCCCCC(CO)CCCCCC` (centres undefined), the Potency entry in test [1], in test [2], in test [3] and in [5] was “inactive” each time.

`Cc1cc(O)ccc1N`: the Potency entry in test [1] and in test [7] was “inactive” throughout. Besides, the Potency in test [2] was 13.8 µM (active); in [3], 6.14 µM (active).

As to `CC(C)(C)c1cc(CCC(=O)OCC(COC(=O)CCc2cc(C(C)(C)C)c(O)c(C(C)(C)C)c2)(COC(=O)CCc2cc(C(C)(C)C)c(O)c(C(C)(C)C)c2)COC(=O)CCc2cc(C(C)(C)C)c(O)c(C(C)(C)C)c2)cc(C(C)(C)C)c1O`, the Potency entry in [1], in [2], in [3], in [4] and in [5] was “inactive” each time.

With `Cc1occc1S`, the Potency entry in test [1], in [4] and in [5] was “inactive” each time. Besides, the figures for the Potency in test [2] and in test [3] were 54.5 µM (active) and 61.1 µM (active), respectively.

Take `CCCCCC(CO)CCC` (centres undefined): the Potency entry in test [1], in test [2], in test [6] and in test [4] was “inactive” throughout.

On to `CC(CN)CCCN` (centres undefined), for which the Potency result in test [1], in test [2], in test [3], in test [4] and in test [5] was “inactive” each time.

On to `FC(F)(F)C(F)(F)C(F)(F)C(F)(F)C(F)(F)C(F)(F)CCI`, for which the Potency entry in test [1], in test [2], in test [3] and in [5] was “inactive” each time.

For `CC(C(=O)O)c1ccc(-c2ccccc2)c(F)c1` (centres undefined), the Potency result in test [1], in test [2], in test [3], in test [4] and in test [5] was “inactive” in each case.

Regarding `Cc1cc(CC(=O)O)c(C)n1-c1ccc(Cl)cc1`, the Potency result in test [1], in test [4] and in test [5] was “inactive” each time. Further, the figures for the Potency in test [2] and in test [3] were 26.6 µM (active) and 33.5 µM (active), respectively.

Turning to `ClC(Cl)(Cl)c1ccc(C(Cl)(Cl)Cl)cc1`, the Potency result in test [1], in [2], in test [3], in test [4] and in test [5] was “inactive” throughout.

For the compound `CCN(CC)CCc1nc(-c2ccccc2)no1`, the Potency result in [1], in test [2], in test [6], in test [4] and in test [5] was “inactive” each time.

In the case of `Cn1c(NCCN(CCO)CCCc2ccc([N+](=O)[O-])cc2)cc(=O)n(C)c1=O`, the Potency entry in test [1], in test [2], in test [3], in test [4] and in test [5] was “inactive” throughout.

On to `Oc1ccc2c(c1)OCO2`, for which the Potency result in [1], in test [4] and in test [5] was “inactive” in each case. For the same compound, the Potency in test [2] and in test [3] was 54 µM (active) throughout.

Take `O=[N+]([O-])c1cccc(Cl)c1Cl`: the Potency entry in test [1], in test [2], in [3] and in test [5] was “inactive” each time.

For the compound `CCCCc1cc2ccccc2c(OCCN(C)C)n1`, the Potency result in [1] and in test [5] was “inactive” each time. For the same compound, the Potency was 6.39 µM (active) in test [2] and 9.02 µM (active) in test [3].

`CCN1CCC[C@H]1CNC(=O)c1c(OC)ccc(Br)c1OC`: the Potency entry in test [1], in [2], in [6], in test [4] and in [5] was “inactive” in each case.

Take `CC(=O)O[C@@H]1C(=O)O[C@@H]2[C@H]1OC(=O)[C@@H]2OC(C)=O`: the Potency result in test [1], in [4] and in test [5] was “inactive” each time. For the same compound, the Potency in [2] and in test [6] was 26.6 µM (active) throughout.

In the case of `CCN(CCO)CCCC(C)Nc1ccnc2cc(Cl)ccc12` (centres undefined), the Potency entry in [1] and in test [5] was “inactive” throughout. The Potency is 29.8 µM (active) in [2] and 23.7 µM (active) in [3].

For `CN1CCN(C2=Nc3ccccc3Sc3ccc(Cl)cc32)CC1`, the Potency entry in test [1], in test [7], in test [5] and in test [8] was “inactive” each time. For the same compound, the Potency was 8.41 µM (active) in [2] and 6.68 µM (active) in test [3].

`CCCCC(CC)(CO)CO`: the Potency entry in test [1], in test [2], in [6], in test [4] and in [5] was “inactive” each time.

Take `CCOc1cc(OCC)c(C(=O)CCC(=O)O)cc1OCC`: the Potency result in [1], in test [2], in test [6], in test [4] and in test [5] was “inactive” in each case.

Turning to `Cc1cccc(OCCOc2cccc(C)c2)c1`, the Potency entry in [1], in test [2], in test [4] and in [5] was “inactive” in each case.

Consider `O=S(=O)(O)c1ccc(O)c2ncccc12`, for which the Potency entry in test [1], in [3], in [6], in test [4] and in test [5] was “inactive” in each case.

As to `COC(Cc1ccccc1)OC`, the Potency result in test [1], in [3], in test [6], in test [4] and in [5] was “inactive” in each case.

Regarding `Cc1ccc(O)c([C@H](CCN(C(C)C)C(C)C)c2ccccc2)c1`, the Potency result in test [1], in test [4] and in test [5] was “inactive” throughout. The Potency in test [2] is 26.6 µM (active).

On to `O=C(O)Cn1c(C(=O)Nc2nc(-c3ccccc3Cl)cs2)cc2ccccc21`, for which the Potency result in test [1], in test [2], in [6], in test [4] and in test [5] was “inactive” in each case.

On to `CCCCOCCOCCOCCOCCO`, for which the Potency entry in test [1], in [2], in test [6], in test [4] and in [5] was “inactive” in each case.

On to `O=CNc1ccccc1`, for which the Potency result in test [1], in test [2], in test [6], in test [4] and in test [5] was “inactive” in each case.

Consider `CC[C@@H]1C[C@H](N(Cc2cc(C(F)(F)F)cc(C(F)(F)F)c2)C(C)=O)c2cc(C(F)(F)F)ccc2N1C(=O)OC(C)C`, for which the Potency entry in [1] and in test [5] was “inactive” each time. For the same compound, the Potency in test [2] was 27.3 µM (active).

In the case of `CNCC[C@@H](Oc1ccccc1C)c1ccccc1`, the Potency entry in [1], in test [4], in test [9], in test [7] and in test [5] was “inactive” throughout. For the same compound, the Potency in test [2] was 16.8 µM (active). Besides, in test [10], the compound was classed as inactive.

With `CC(=O)/C=C/C1C(C)=CCCC1(C)C` (centres undefined), the Potency result in test [1], in test [3], in test [6] and in test [5] was “inactive” throughout.

Regarding `CCN(CC)C(C)CN1c2ccccc2Sc2ccccc21` (centres undefined), the Potency entry in [1], in test [3], in test [4] and in [5] was “inactive” in each case.

On to `COc1ccc2[nH]c(S(=O)Cc3ncc(C)c(OC)c3C)nc2n1` (centres undefined), for which the Potency entry in test [1], in test [4] and in [5] was “inactive” each time. Besides, the Potency in test [2] and in test [6] was 29.8 µM (active) throughout.

In the case of `CC(C)(C)C1CCCCC1O` (centres undefined), the Potency result in test [1], in test [3], in test [6], in test [4] and in test [5] was “inactive” each time.

As for `CC(=O)N(O)CCCCCNC(=O)CCC(=O)N(O)CCCCCNC(=O)CCC(=O)N(O)CCCCCN`, the Potency result in test [1], in test [3], in test [6], in test [4], in [7] and in test [5] was “inactive” each time. The result in [10] was inactive.

Consider `Cc1ccccc1N=Nc1ccc(N=Nc2c(O)ccc3ccccc23)c(C)c1`, for which the Potency result in [1], in [3], in test [4] and in test [5] was “inactive” in each case.

Regarding `Oc1ccc(Cc2ccccc2)cc1`, the Potency entry in test [1], in test [2] and in [5] was “inactive” throughout.
